V-ATPase pH = alters yeast V-ATPase proton transport; response, % at 10 µM; S. cerevisiae, pHLuorin cytosolic pH fluorescence; 0.37% of 350,000 active; AID 504577; in the data active = response mostly above about 7.3%, no sharp cut-off; inactive = mostly below about 5.4%; note: actives read high
SUMO Mot1 rescue = SUMOylation pathway inhibition by Mot1-301 growth rescue; S. cerevisiae Mot1-301 growth rescue, ATP luminescence, 38.5C; percent above DMSO median, 100 means doubled; 1% of 320,000 active; growth rescue, % at 18.8 µM;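 active = every valid replicate shows activation above 250% relative to neutral control wells; inactive = the rest, any valid replicate at or below 250%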
ATG4B inhibitor = ATG4B (human) cysteine protease inhibition; Q9Y4P1; ATG4B cleavage of LC3-PLA2, NBD-HPC fluorescence, 1 h; inhibition, % at 8.33 µM; 0.51% of 340,000 active; AID 504462; in the data active = inhibition above about 40%
Target sequence (Q9Y4P1 whole entry, looked up): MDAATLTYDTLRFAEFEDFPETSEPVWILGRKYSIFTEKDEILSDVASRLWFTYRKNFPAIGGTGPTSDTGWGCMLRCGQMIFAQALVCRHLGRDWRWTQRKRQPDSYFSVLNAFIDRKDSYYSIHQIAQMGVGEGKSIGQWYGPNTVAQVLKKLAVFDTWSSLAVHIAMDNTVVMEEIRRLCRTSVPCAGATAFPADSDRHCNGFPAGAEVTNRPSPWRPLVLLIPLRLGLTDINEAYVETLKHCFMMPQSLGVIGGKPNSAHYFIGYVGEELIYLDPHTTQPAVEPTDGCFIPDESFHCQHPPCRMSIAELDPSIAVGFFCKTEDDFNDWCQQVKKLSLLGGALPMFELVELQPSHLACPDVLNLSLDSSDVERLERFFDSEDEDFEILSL
AI-2 QS modul = modulates the Vibrio harveyi AI-2 quorum sensing system. 0.4% of 300,000 active. Vibrio harveyi JMH597 AI-2 luminescence/OD600 ratio, 9 h; active compounds read low; strain lacks LuxN and CqsS sensors; 0 = neutral-control median. activity change, % at 7.5 µM; in the data active = activity change below about -75%, passing the limit was not always enough;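 note: luminescence divided by OD600 gain over 9 h not by final OD600 alone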
Efflux pump mplx = antifungal efflux pump inhibition, Nile Red retention; inhibition, % at 10 µM; S. cerevisiae Candida pump triplex; 0.44% of 330,000 active;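 active = plate passing quality check with inhibition over a set limit, or well fluorescence over plate mean plus 4 SD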;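 note: Nile Red retained in pooled yeast measured as flow cytometry median fluorescence; higher means more Nile Red kept so more efflux inhibition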
VATPase regulator = regulators of yeast V-ATPase proton transport; response, % at 10 µM; AID 602197; shares compounds with V-ATPase pH; S. cerevisiae pHLuorin cytosolic pH; 2% of 980 active; in the data active = response above about 24%
Each line names hits and unclear results; the compound was inactive in the other large screens (follow-up assays come after a bar, where shown). Rows were chosen to be rich in hits. Some 2.5% of all compounds tested hit in one or more screens of this group.

O=C(O)C(Cc1ccc(Cl)cc1)Sc1nc2ccccc2[nH]1 (configuration not stated)	none
NC(=S)N/N=C/c1ccccc1O	none
O=C1CCC/C(=N\NC(=O)c2ccc(NS(=O)(=O)c3ccc(Br)cc3)cc2)C1	V-ATPase pH 14 | VATPase regulator inactive
O=C(Nc1ccc(Nc2ccccc2)cc1)C1CC1	V-ATPase pH 7.5 | VATPase regulator inactive
Cc1ccc(CNC2=NCCCCC2)n1C	V-ATPase pH 11 | VATPase regulator inactive
Cc1ccc(CNC(=S)Nc2ccc(OC(F)F)cc2C)cc1	none
O=C(NCCc1ccccc1)C(=O)N/N=C/c1ccccc1C(F)(F)F	V-ATPase pH 9.6 | VATPase regulator inactive
COc1ccc(C(=O)Oc2c(C)occc2=O)cc1OC	V-ATPase pH 21 | VATPase regulator inactive
COc1cc2c(cc1OC)CN(C(=O)C(CCSC)NS(=O)(=O)c1ccc(C)cc1)CC2 (configuration not stated)	none
COc1cc(/C=N/NC2=NC(C)(C)Cc3ccccc32)cc(OC)c1OC	V-ATPase pH 8.2 | VATPase regulator inactive
CCCCCCSc1nsc(NC(C)=O)n1	V-ATPase pH 11 | VATPase regulator inactive
CCn1cc(S(=O)(=O)N2CCN(Cc3cccc(Cl)c3)CC2)cn1	V-ATPase pH 6.1 | VATPase regulator inactive
COc1ccc(Cl)cc1NC(=S)NCCSc1ccc(C)cc1	V-ATPase pH 7.6 | VATPase regulator inactive
Cn1nc(C(=O)NNC(=O)c2ccccc2Br)c2ccccc2c1=O	V-ATPase pH 9.5 (no result: SUMO Mot1 rescue, AI-2 QS modul, Efflux pump mplx) | VATPase regulator inactive
Cc1c(C(=O)NN)nn(-c2ccc(Cl)cc2)c(=O)c1C#N	none | VATPase regulator inactive
O=C1CN(C(=O)CSc2nc3ccccc3c(=O)n2CC2CCCO2)c2ccccc2N1 (configuration not stated)	V-ATPase pH 11 (no result: SUMO Mot1 rescue) | VATPase regulator inactive
COc1cccc(-n2c(CCn3nc(C)c([N+](=O)[O-])c3C)n[nH]c2=S)c1	V-ATPase pH 9.7 | VATPase regulator inactive
CCOC(CCn1c(SCc2ccc([N+](=O)[O-])cc2)nc2ccccc2c1=O)OCC	none
O=C(Nc1ccccc1N1CCOCC1)c1ccc([N+](=O)[O-])o1	V-ATPase pH 25 | VATPase regulator 90
O=C(Nc1ccc(F)cc1)Nc1cc(S(=O)(=O)N2CCOCC2)ccc1N1CCCC1	V-ATPase pH 8.6 | VATPase regulator inactive
CN(CC(=O)Nc1cc(S(=O)(=O)N2CCOCC2)ccc1Cl)C1CCS(=O)(=O)C1 (configuration not stated)	V-ATPase pH 7.6 | VATPase regulator inactive
CC(=O)NC(CC(=O)OCC(=O)c1c(N)n(C)c(=O)n(C)c1=O)c1ccccc1 (configuration not stated)	V-ATPase pH 11 | VATPase regulator inactive
NCCc1nnc(SCc2c(F)cccc2Cl)o1	none
COc1ccc(-c2cccc(-c3cc(=O)oc4cc(OC)c(OC)c(OC)c34)c2)cc1	V-ATPase pH 8.2 (no result: SUMO Mot1 rescue, AI-2 QS modul) | VATPase regulator inactive
O=C(NCc1ccc(Cl)c(Cl)c1)c1ccco1	none
Cc1c(NC(=O)COC(=O)C2(c3ccccc3F)CCCC2)c(=O)n(-c2ccccc2)n1C	V-ATPase pH 11 | VATPase regulator inactive
CCOC(=O)Cn1c(C)cc(=O)c2ccccc21	none | VATPase regulator inactive
O=C(C1Cc2ccccc2CN1S(=O)(=O)c1ccc(F)cc1)N1CCCCC1 (configuration not stated)	none
CN(C(=O)c1cccc(NC(=O)Cc2ccc(NC(=O)C3CCN(C(=O)c4ccccc4)CC3)cc2)c1)C1CCCCC1	none (no result: SUMO Mot1 rescue, AI-2 QS modul, Efflux pump mplx)
COCCn1c(SCC(=O)NNC(=O)c2ccccc2)nc2ccccc21	V-ATPase pH 12 (no result: AI-2 QS modul) | VATPase regulator inactive
CCC(=O)Nc1c(-c2ccc3ccccc3c2)nc2ccccn12	none
CCOC(=O)Cn1c(=O)cc(C)c2ccccc21	none | VATPase regulator inactive
COc1ccc2c(c1)C(c1ccc(C)o1)=NNC(c1cccnc1)=N2	V-ATPase pH 8.6 | VATPase regulator inactive
C[C@H](CO)NC(=O)c1nc[nH]c1C(=O)N[C@H](C)c1ccccc1	none (no result: SUMO Mot1 rescue, ATG4B inhibitor, AI-2 QS modul, Efflux pump mplx)
O=C(CC1CCCCC1)Nc1ccccc1-c1ccccc1	none
Cn1nc(C(=O)NNC(=O)c2ccccc2F)c2ccccc2c1=O	none (no result: AI-2 QS modul)
COCCN(C(=O)COC(=O)CCn1c(C)csc1=O)c1c(N)n(Cc2ccccc2)c(=O)[nH]c1=O	V-ATPase pH 15 | VATPase regulator inactive
NC(=O)C1(Nc2ccc(C(=O)O)cc2)CCCC1	none (no result: SUMO Mot1 rescue, AI-2 QS modul, Efflux pump mplx)
